Assay in all cases: DAPPL (digital affinity profiling via proximity ligation, sequencing); 10 mM Tris-HCl pH 7.5, 50 mM NaCl, 1 mM DTT, 4% glycerol, room temperature, 30 min; GST-TFs on glutathione beads, 16-mer random dsDNA library, 0.1% formaldehyde crosslink after washing; high values mean tight binding
One assay addresses T1, FEV (Homo sapiens, UniProt Q99581 1-238).
T1 sequence: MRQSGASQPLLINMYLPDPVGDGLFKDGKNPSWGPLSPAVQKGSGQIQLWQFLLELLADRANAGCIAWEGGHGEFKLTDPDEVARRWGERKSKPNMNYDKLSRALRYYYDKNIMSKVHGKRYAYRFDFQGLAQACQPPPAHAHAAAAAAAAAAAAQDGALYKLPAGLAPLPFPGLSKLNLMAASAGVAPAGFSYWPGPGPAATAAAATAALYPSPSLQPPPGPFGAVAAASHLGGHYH
The following applies: protein: recombinant; tags: N-terminal GST; dsDNA, one strand shown. A digest of the protocol:
(§1)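 Binding signal is each hexamer's read frequency for a factor divided by its frequency in the tag-only sample. The factors were GST-fused human transcription factors from yeast, captured on glutathione beads, DNA-barcoded and pooled with that sample. Pools were incubated with 200 nmole of a random double-stranded 16-mer DNA library in Tris/NaCl/DTT/glycerol buffer at room temperature for 30 min, then washed, crosslinked with 0.1% formaldehyde, proximity-ligated with BsaI/T4 ligase (1 h, 37 °C), PCR-amplified and sequenced on an Illumina NextSeq500.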

In a further assay the target is ETV5 (Homo sapiens, UniProt P41161 1-510). The following applies: protein: recombinant; tags: N-terminal GST; dsDNA, one strand shown. Put shortly: as §1
Chain of ETV5 (P41161 whole entry): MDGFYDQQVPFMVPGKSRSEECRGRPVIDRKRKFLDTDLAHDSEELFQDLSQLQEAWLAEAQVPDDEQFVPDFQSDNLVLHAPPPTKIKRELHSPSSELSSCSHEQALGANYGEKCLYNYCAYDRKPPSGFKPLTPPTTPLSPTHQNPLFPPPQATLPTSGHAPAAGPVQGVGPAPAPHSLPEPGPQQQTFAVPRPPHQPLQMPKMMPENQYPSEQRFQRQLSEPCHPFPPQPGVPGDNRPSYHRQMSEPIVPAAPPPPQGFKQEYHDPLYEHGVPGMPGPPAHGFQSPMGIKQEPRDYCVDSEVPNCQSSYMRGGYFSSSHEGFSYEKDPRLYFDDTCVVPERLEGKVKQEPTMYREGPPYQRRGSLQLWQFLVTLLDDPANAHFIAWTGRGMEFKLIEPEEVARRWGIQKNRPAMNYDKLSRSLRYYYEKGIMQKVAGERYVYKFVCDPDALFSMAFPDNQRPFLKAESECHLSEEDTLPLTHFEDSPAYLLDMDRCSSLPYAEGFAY
In another assay the target is HSF1 (Homo sapiens, UniProt Q00613 1-529). The conditions noted are these: protein: recombinant; tags: N-terminal GST; chain copies: 3; dsDNA, one strand shown. A digest of the protocol:
as §1

The target of a further assay is T2, SPIC (Homo sapiens, UniProt Q8N5J4 1-248).
T2 sequence: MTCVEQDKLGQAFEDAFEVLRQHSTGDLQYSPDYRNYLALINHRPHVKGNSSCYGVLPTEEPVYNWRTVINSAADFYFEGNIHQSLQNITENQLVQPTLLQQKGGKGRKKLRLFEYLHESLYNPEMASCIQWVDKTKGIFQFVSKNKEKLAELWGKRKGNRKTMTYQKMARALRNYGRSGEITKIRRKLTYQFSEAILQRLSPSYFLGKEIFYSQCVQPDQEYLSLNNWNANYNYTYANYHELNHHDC
The following applies: protein: recombinant; tags: N-terminal GST; dsDNA, one strand shown. A digest of the protocol:
as §1

The target in the next assay is ELF4 (Homo sapiens, UniProt Q99607 1-663). The following applies: protein: recombinant; tags: N-terminal GST; dsDNA, one strand shown. A digest of the protocol: as §1
Chain of ELF4 (Q99607 whole entry): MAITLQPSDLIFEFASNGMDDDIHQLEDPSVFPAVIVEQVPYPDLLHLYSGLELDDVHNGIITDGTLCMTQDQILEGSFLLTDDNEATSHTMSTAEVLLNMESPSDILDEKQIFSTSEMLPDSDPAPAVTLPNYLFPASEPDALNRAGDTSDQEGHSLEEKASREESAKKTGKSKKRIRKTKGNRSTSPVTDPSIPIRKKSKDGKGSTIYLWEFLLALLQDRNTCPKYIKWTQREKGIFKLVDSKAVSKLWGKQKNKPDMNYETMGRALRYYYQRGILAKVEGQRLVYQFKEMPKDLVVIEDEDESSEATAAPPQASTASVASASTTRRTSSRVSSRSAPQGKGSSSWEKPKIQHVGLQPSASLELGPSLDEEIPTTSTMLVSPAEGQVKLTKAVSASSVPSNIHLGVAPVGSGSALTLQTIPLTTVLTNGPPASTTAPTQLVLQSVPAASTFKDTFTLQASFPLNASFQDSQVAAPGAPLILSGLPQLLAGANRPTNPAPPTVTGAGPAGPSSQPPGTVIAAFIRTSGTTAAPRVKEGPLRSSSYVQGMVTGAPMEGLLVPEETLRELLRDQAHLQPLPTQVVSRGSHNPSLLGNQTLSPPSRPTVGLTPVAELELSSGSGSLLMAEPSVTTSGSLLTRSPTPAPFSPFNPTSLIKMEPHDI
The target in the next assay is T3, ELK4 (Homo sapiens, UniProt P28324-2 1-405).
T3 sequence: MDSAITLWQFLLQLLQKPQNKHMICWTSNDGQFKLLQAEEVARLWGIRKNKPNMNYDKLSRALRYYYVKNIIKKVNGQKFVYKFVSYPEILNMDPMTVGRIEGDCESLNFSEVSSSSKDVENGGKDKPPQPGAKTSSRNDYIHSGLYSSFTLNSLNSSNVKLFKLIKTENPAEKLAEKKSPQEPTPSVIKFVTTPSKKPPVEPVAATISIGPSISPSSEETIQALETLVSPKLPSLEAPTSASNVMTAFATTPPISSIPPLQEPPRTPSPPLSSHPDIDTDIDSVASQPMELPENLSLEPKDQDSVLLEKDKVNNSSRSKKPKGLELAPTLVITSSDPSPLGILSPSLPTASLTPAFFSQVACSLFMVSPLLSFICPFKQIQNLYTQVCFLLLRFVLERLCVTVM
The conditions noted are these: protein: recombinant; tags: N-terminal GST; dsDNA, one strand shown. A digest of the protocol:
as §1

Another assay deals with T4, ETV2 (Homo sapiens, UniProt O00321 1-342).
T4 sequence: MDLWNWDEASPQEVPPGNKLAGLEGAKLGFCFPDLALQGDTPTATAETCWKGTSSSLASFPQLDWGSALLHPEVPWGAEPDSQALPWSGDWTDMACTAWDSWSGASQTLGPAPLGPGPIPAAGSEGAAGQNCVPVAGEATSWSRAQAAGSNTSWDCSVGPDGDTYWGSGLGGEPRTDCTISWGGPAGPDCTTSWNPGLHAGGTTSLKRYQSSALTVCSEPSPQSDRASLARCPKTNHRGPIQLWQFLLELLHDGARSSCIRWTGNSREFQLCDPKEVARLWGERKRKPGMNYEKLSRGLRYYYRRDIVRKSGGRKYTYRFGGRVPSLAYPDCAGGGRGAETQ
The conditions noted are these: protein: recombinant; tags: N-terminal GST; dsDNA, one strand shown. Put shortly: as §1

Another assay deals with T5, ELF3 (Homo sapiens, UniProt P78545 1-371).
T5 sequence: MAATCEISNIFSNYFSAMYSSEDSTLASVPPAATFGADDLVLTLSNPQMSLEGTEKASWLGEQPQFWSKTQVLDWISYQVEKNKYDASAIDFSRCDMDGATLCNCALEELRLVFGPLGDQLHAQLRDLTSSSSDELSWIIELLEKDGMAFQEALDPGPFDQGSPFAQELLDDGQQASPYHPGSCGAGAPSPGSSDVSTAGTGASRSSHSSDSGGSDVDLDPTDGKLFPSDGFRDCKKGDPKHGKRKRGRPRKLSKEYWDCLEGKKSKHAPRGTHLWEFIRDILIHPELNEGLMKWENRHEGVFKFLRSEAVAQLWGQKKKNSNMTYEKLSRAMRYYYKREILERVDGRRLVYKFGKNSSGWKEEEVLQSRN
The conditions noted are these: protein: recombinant; tags: N-terminal GST; dsDNA, one strand shown. A digest of the protocol: as §1

The target of a further assay is CRX (Homo sapiens, UniProt O43186 1-299). The following applies: protein: recombinant; tags: N-terminal GST; dsDNA, one strand shown. A digest of the protocol:
as §1

Another assay addresses ETV1 (Homo sapiens, UniProt P50549 1-477). The conditions noted are these: protein: recombinant; tags: N-terminal GST; dsDNA, one strand shown. A digest of the protocol:
as §1

In the next assay the target is T6, ERF (Homo sapiens, UniProt P50548 1-548).
T6 sequence: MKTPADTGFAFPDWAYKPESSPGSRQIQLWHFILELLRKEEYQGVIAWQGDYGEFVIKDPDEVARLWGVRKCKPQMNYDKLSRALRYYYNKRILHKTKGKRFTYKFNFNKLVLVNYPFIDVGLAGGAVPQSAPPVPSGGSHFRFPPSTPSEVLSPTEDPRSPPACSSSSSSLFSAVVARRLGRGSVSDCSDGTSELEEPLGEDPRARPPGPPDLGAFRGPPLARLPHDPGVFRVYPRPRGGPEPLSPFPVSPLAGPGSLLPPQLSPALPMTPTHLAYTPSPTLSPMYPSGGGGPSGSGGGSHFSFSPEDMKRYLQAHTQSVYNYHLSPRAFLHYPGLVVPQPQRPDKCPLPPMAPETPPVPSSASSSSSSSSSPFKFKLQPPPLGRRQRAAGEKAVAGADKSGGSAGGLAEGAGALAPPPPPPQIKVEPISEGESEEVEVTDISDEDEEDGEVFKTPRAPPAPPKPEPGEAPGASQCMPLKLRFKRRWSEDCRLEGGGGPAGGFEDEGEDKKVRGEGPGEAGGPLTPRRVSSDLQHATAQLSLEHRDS
The conditions noted are these: protein: recombinant; tags: N-terminal GST; dsDNA, one strand shown. Put shortly: as §1

Another assay concerns the target T7, ETV3L (Homo sapiens, UniProt Q6ZN32 1-361).
T7 sequence: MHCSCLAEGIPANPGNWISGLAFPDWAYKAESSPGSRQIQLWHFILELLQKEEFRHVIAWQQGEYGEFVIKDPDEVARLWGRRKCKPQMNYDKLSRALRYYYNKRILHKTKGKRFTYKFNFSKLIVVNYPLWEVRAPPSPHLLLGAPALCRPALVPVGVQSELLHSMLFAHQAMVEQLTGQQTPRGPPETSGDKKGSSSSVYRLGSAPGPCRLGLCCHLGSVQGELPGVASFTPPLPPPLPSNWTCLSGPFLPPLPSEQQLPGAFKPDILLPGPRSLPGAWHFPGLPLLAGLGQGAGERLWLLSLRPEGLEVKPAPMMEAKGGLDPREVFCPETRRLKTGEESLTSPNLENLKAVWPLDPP
The following applies: protein: recombinant; tags: N-terminal GST; dsDNA, one strand shown. A digest of the protocol: as §1

In another assay the target is T8, ETS2 (Homo sapiens, UniProt P15036 1-469).
T8 sequence: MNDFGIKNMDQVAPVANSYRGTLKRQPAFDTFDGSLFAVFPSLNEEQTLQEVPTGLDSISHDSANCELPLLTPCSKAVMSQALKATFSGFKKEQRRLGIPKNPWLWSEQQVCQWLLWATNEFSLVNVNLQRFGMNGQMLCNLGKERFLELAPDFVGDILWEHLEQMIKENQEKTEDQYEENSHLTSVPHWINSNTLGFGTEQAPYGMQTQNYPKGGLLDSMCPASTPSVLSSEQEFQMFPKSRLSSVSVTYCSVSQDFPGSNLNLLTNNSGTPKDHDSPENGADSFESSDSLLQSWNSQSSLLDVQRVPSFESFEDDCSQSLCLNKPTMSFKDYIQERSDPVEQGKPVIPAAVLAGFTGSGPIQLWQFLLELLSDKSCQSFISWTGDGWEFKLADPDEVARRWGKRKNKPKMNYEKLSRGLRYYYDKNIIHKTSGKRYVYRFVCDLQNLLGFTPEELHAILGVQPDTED
The conditions noted are these: protein: recombinant; tags: N-terminal GST; dsDNA, one strand shown. Put shortly: as §1

In a further assay the target is T9, SPDEF (Homo sapiens, UniProt O95238 1-335).
T9 sequence: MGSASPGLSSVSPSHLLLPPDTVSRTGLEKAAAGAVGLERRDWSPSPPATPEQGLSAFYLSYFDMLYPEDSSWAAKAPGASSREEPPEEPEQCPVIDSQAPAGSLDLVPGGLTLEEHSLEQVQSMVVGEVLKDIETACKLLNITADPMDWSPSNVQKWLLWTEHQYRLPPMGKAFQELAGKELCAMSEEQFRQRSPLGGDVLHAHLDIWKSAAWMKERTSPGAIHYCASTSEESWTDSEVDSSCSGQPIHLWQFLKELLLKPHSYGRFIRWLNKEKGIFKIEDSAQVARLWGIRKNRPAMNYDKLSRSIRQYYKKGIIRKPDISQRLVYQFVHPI
The following applies: protein: recombinant; tags: N-terminal GST; dsDNA, one strand shown. A digest of the protocol: as §1

The target of a further assay is T10, ETV7 (Homo sapiens, UniProt Q9Y603 1-341).
T10 sequence: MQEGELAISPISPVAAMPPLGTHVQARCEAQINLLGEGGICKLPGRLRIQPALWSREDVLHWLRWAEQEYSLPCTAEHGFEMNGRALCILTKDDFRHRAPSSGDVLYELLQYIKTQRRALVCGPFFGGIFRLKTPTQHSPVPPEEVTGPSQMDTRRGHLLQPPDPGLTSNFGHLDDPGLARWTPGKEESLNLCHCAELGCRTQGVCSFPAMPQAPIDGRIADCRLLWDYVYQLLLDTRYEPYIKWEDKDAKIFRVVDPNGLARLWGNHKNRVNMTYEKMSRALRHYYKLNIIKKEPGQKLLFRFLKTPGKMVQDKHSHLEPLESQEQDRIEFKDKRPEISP
The following applies: protein: recombinant; tags: N-terminal GST; dsDNA, one strand shown. A digest of the protocol: as §1

The target of the next assay is T11, ELF5 (Homo sapiens, UniProt Q9UKW6-2 1-255).
T11 sequence: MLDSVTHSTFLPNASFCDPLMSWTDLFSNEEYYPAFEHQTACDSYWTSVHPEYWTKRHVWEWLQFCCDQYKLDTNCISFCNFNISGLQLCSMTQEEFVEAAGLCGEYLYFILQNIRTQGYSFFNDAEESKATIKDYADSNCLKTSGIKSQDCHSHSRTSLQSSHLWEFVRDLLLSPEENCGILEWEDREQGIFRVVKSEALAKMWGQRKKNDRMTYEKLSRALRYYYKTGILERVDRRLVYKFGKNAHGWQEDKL
The following applies: protein: recombinant; tags: N-terminal GST; dsDNA, one strand shown. A digest of the protocol: as §1

Another assay addresses T12, ETV3 (Homo sapiens, UniProt P41162-2 1-143).
T12 sequence: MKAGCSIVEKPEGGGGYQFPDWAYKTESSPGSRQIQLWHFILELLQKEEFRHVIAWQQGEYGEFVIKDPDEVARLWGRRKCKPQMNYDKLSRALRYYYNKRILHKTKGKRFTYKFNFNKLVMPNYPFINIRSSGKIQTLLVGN
The conditions noted are these: protein: recombinant; tags: N-terminal GST; dsDNA, one strand shown. A digest of the protocol: as §1

In the next assay the target is ETV6 (Homo sapiens, UniProt P41212 1-452). The conditions noted are these: protein: recombinant; tags: N-terminal GST; dsDNA, one strand shown. A digest of the protocol:
as §1

Chain of ETV1 (P50549 whole entry): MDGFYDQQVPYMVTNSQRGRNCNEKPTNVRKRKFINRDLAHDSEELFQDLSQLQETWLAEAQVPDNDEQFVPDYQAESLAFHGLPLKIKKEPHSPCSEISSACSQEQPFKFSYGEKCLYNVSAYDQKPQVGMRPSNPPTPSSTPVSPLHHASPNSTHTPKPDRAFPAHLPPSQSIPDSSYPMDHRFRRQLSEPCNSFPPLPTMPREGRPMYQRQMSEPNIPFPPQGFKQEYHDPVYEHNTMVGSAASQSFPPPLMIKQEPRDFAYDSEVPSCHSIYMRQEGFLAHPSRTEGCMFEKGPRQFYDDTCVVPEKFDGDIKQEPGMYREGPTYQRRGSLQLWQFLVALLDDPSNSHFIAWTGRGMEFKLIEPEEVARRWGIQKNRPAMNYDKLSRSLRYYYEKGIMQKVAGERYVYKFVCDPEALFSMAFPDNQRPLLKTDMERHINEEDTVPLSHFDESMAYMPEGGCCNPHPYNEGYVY
Chain of CRX (O43186 whole entry): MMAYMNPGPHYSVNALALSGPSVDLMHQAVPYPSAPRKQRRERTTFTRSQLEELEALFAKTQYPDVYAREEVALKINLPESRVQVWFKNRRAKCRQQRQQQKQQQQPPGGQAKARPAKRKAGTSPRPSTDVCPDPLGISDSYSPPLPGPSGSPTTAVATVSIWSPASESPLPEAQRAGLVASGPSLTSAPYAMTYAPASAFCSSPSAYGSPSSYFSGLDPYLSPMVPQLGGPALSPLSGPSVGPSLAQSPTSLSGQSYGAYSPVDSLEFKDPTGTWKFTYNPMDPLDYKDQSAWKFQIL
Chain of HSF1 (Q00613 whole entry): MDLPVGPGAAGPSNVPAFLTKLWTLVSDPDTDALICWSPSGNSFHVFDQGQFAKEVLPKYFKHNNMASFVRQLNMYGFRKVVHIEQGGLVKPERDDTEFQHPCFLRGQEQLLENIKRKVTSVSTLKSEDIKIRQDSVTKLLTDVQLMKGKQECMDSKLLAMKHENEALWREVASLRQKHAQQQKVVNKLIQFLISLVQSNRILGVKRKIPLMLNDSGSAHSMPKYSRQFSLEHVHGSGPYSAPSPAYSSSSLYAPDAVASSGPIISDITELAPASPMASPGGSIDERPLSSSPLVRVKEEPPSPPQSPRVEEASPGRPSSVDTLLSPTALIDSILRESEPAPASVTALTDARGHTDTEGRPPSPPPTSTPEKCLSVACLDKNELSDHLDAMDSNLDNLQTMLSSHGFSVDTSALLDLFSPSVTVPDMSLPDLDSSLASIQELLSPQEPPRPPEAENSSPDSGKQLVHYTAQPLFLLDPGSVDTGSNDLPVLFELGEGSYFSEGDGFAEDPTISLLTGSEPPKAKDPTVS
Chain of ETV6 (P41212 whole entry): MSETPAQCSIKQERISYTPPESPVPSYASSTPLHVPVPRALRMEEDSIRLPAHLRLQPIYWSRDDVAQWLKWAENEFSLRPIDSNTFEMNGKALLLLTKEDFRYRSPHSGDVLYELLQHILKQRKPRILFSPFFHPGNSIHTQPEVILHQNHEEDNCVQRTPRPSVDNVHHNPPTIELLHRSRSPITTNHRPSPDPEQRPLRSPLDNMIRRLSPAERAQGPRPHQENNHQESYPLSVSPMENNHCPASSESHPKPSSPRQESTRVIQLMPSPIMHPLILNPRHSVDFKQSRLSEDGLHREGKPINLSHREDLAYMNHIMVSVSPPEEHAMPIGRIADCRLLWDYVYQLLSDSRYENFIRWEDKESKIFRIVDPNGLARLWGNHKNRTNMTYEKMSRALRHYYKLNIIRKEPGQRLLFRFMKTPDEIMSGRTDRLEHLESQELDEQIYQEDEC

Take TATATT: the binding signal in the assay with FEV was 1.39 fold enrichment (6-mer frequency, TF over GST control); in the assay with ETV5, 1.43 fold enrichment (6-mer frequency, TF over GST control); with HSF1, 1.58 fold enrichment (6-mer frequency, TF over GST control); with SPIC it was 1.56 fold enrichment (6-mer frequency, TF over GST control); with ELF4 it was 1.32 fold enrichment (6-mer frequency, TF over GST control); in the assay with ELK4, 1.65 fold enrichment (6-mer frequency, TF over GST control). The binding signal with ETV2 is 1.41 fold enrichment (6-mer frequency, TF over GST control); in the assay with ELF3, 1.58 fold enrichment (6-mer frequency, TF over GST control); in the assay with CRX, 1.93 fold enrichment (6-mer frequency, TF over GST control); in the assay with ETV1 it was 1.44 fold enrichment (6-mer frequency, TF over GST control); in the assay with ERF, 1.43 fold enrichment (6-mer frequency, TF over GST control); with ETV3L, 1.5 fold enrichment (6-mer frequency, TF over GST control). Moreover, the binding signal is 1.31 fold enrichment (6-mer frequency, TF over GST control) with ETS2; 1.32 fold enrichment (6-mer frequency, TF over GST control) with SPDEF; 1.4 fold enrichment (6-mer frequency, TF over GST control) in the assay with ETV7; 1.35 fold enrichment (6-mer frequency, TF over GST control) in the assay with ELF5; 1.44 fold enrichment (6-mer frequency, TF over GST control) in the assay with ETV3; 1.37 fold enrichment (6-mer frequency, TF over GST control) with ETV6.

For the origin of these results see article PMC7862700, “An all-to-all approach to the identification of sequence-specific readers for epigenetic DNA modifications on cytosine”.
